We go through nine compounds from PubChem BioAssay (NCATS).

The target of experiment [1] is Alpha-galactosidase (Coffea arabica) (UniProt Q42656). The experiment is described as follows: Counterscreen for Glucocerebrosidase Inhibitors: qHTS Assay for Coffee Bean alpha-Galactosidase at pH 5.9 (AID 998).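 Also: plate controls were uninhibited enzyme for no effect and no-enzyme basal signal for full effect.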 The method, boiled down: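 In 50 mM citric acid pH 5.9 with 0.005% Tween-20, coffee bean enzyme hydrolyses 80 uM 4-MU alpha-D-galactopyranoside over 20 min at RT. Activity is normalized to controls; AC50 comes from Hill-modelled concentration-response data.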

Experiment [2] in a line: Inducers of the Endoplasmic Reticulum Stress Response (ERSR) in human glioma: Validation (AID 504836). Also: 0% is about no effect. The method, boiled down:
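Stably transfected U87-MG human glioma cells carrying a GRP78-based luminescent sensor were seeded at 1000 cells/well, pin-dosed with compounds and incubated 16 h. Luciferase reagent was then added, and end-point luminescence was read after 10 min at room temperature.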

Experiment [3] in a line: qHTS for Inhibitors of the Functional Ribonucleoprotein Complex (vRNP) of Lassa (LASV) Arenavirus: LASV Primary Screen - GLuc reporter signal (AID 1347082; calls by dose curve; tested in HEK293 reporter line; also: nearly all actives have a fitted effect of over 60% in size; also: potency is read from the fitted curve at half-maximal effect; as to activity change, negative = inhibition: % is scaled to controls: 0 for no effect and ±100 for the full control effect).
The nature of experiment [4]: qHTS for Inhibitors of the Functional Ribonucleoprotein Complex (vRNP) of Lassa (LASV) Arenavirus: Viability assay - alamar blue signal for LASV Primary Screen (AID 1347083; calls by dose curve; tested in HEK293 reporter line; also: nearly all actives have a fitted effect of over 80% in size; also: potency is read from the fitted curve at half-maximal effect).
A short description of experiment [5]: qHTS for Inhibitors of the Functional Ribonucleoprotein Complex (vRNP) of Lymphocytic Choriomeningitis Arenaviruses (LCMV): Viability assay - alamar blue signal for LCMV Primary Screen (AID 1347085; calls by dose curve; tested in HEK293 reporter line; also: nearly all actives have a fitted effect of over 80% in size; also: potency is read from the fitted curve at half-maximal effect).
Experiment [6] has as its target Nucleoprotein (Lymphocytic choriomeningitis virus (strain Armstrong)) (UniProt P09992). The experiment is described as follows: qHTS for Inhibitors of the Functional Ribonucleoprotein Complex (vRNP) of Lymphocytic Choriomeningitis Arenaviruses (LCMV): LCMV Primary Screen - GLuc reporter signal (AID 1347086; calls by dose curve; also: nearly all actives have a fitted effect of over 70% in size; also: potency is read from the fitted curve at half-maximal effect; as to activity change, negative = inhibition: % is scaled to controls: 0 for no effect and ±100 for the full control effect).
For experiment [7], the target named is Nuclear receptor subfamily 1 group I member 3 (Homo sapiens) (UniProt Q14994). Briefly: Primary qHTS for antagonist of constitutive androstane receptor (CAR) against the NCATS DSHEA and TCM libraries (AID 1794836). The method, boiled down:
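HepG2 cells stably carrying hCAR and a CYP2B6 luciferase reporter (2,500 cells/well) attached for 5 h, then received compounds with 48 uM CITCO for 24 h at 37C. ONE-Glo luminescence read antagonism; CellTiter-Fluor (405/540 nm) gave viability.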

Experiment [8] can be described thus: KB-8-5-11 P-gp reporter qHTS against the NCATS DSHEA and TCM libraries (AID 1919977). Also: 0% is about no effect. The method, boiled down:
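CellTiter-Glo luminescence measured viability after ~72 h exposure (37C, 5% CO2) of KB-8-5-11 cervical adenocarcinoma cells overexpressing P-gp. Colchicine was omitted during assay. Substances were tested as titrations.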

Experiment [9] in a line: Primary qHTS to identify inhibitors of SARS-CoV-2 cell entry (AID 1645846; calls by dose curve; also: nearly all actives have a fitted effect of over 45% in size). The conditions noted are these: activity change, negative = inhibition: at 57.1 µM (top of the series) unless noted. The method, boiled down: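 Entry measured by luciferase signal 48 h after adding SARS-CoV-2-S pseudotyped MLV particles to HEK293-ACE2 cells preincubated 1 h with compounds. Normalisation: bald particles and spike particles.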

The target in experiment [10] is Cytochrome P450 3A4 (Homo sapiens) (UniProt P08684). Briefly: qHTS Assay for Inhibitors and Substrates of Cytochrome P450 3A4 (AID 884). Also: potency is read from the fitted curve at half-maximal effect; nearly all actives have a fitted effect of over 50% in size. The method, boiled down:
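Luminescent readout of luciferin produced by CYP3A4 (20 nM) dealkylation of Luciferin-PPXE, 25 uM (its KM). NADPH-driven reaction ran 60 min at RT after 10 min compound preincubation; data scaled to 57 uM ketoconazole as 100% inhibition.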

The target is the same in experiment [11]. The experiment is described as follows: qHTS Assay for Activators of Cytochrome P450 3A4 (AID 885). Also: nearly all actives have a fitted effect of over 65% in size. The method, boiled down: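 Luminescent readout of luciferin formed from 25 uM Luciferin-PPXE (KM level) by 20 nM CYP3A4 in 200 mM KPO4, with 60 min NADPH-driven reaction at room temperature after 10 min compound exposure. Ketoconazole (57 uM) defined 100% inhibition.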

Experiment [12] is described as follows: qHTS profiling of the MIPE4 collection as inhibitors of Plasmodium falciparum (DD2) proliferation (AID 743345; call rule not given here). The conditions noted are these: P. falciparum Dd2 in erythrocytes, SYBR Green DNA, 72 h; at 28.5 µM (top of the series) unless noted. The method, boiled down:
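Parasite DNA was quantified by SYBR Green I fluorescence (ex 485, em 535 nm) after overnight lysis in saponin/Triton buffer at room temperature. Cultures at 0.3% parasitemia and 2.5% hematocrit were first exposed to compound for 72 h at 37 C; signals were normalised to artemisinin (0.29 uM) and vehicle wells.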

Inconclusive results are not listed. Calls of active or inactive are those of the source. Unless noted, calls follow the shape of the dose curve; as a rule, active = well fitted curve in the direction sought with a large enough effect; inconclusive = small, poorly fitted or top-dose-only effect, or another doubt; inactive = no such curve, though single readings can be large; an effect the other way counts as inactive or inconclusive. Numbered stars: 1 amine (or outer) side, 2 acyl side, 3 side chain; on linkers, the order of the positions; unused ones are H or OH. Bridge positions count the residues as written; N and C are the ends. Square brackets hold non-standard residues; d marks the D form. Peptide text beside a SMILES is read from it. I, II: the chains in the order shown. Actinocin(9to1) = Cc1c2oc3c(C)ccc(C(=O)[*:1])c3nc-2c(C(=O)[*:2])c(N)c1=O; NMeV = CN[CH](C(=O)O)C(C)C; Sar = CNCC(=O)O

Nuclear receptor subfamily 1 group I member 3 (Homo sapiens), sequence (Q14994 whole entry, looked up): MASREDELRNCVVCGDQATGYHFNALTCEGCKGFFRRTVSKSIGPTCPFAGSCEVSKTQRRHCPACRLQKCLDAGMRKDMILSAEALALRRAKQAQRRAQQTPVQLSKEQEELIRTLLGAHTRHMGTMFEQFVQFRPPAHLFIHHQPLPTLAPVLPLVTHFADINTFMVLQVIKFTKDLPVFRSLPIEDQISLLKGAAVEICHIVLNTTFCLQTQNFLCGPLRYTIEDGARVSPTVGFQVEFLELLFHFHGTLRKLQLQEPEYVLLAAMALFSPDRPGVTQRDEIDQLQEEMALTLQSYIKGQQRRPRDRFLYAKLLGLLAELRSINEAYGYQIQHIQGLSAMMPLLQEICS
Nucleoprotein (Lymphocytic choriomeningitis virus (strain Armstrong)), sequence (P09992 whole entry, looked up): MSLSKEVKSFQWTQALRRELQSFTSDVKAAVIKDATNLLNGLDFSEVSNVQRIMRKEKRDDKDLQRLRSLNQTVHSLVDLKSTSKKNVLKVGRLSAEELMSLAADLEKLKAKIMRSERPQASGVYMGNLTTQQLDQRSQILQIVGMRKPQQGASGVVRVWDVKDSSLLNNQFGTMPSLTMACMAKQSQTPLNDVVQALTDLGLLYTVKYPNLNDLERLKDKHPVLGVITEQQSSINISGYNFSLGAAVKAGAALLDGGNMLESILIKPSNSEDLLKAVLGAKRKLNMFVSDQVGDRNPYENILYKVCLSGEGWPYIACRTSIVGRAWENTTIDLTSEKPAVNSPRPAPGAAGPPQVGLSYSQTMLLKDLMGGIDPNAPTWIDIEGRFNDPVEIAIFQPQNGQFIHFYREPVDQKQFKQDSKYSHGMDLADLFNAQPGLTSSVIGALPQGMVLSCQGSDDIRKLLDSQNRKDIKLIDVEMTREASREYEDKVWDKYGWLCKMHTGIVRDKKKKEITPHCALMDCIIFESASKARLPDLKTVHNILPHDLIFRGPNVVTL
Cytochrome P450 3A4 (Homo sapiens), sequence (P08684 whole entry, looked up): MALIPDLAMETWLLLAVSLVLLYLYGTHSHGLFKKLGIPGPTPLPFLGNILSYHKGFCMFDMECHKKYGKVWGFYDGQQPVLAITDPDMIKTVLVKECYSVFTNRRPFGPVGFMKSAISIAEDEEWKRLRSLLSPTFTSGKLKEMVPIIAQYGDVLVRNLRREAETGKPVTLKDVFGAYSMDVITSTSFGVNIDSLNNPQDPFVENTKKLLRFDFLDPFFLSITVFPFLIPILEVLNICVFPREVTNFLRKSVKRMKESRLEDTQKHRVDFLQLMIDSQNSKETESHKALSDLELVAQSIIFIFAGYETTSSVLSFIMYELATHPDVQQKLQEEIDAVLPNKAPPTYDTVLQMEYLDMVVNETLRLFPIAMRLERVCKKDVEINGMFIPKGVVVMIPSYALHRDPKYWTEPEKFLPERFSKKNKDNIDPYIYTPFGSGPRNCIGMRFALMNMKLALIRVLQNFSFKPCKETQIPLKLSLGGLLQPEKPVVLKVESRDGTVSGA
Alpha-galactosidase (Coffea arabica), sequence (Q42656 whole entry, looked up): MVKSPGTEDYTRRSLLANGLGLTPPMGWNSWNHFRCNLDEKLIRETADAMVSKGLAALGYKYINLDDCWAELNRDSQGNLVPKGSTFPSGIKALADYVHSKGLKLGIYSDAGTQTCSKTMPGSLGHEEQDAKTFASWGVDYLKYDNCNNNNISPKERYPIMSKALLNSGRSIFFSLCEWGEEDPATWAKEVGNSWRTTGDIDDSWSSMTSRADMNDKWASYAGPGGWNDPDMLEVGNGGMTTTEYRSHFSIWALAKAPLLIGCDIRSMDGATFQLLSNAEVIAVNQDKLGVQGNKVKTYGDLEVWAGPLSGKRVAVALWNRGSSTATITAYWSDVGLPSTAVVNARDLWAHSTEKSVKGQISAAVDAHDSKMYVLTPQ

As for `O=c1cc(-c2ccc(O)cc2)oc2cc(O)cc(O)c12`, the result in [1], in experiment [2] and in [8] was inactive. Also, the Potency entry in experiment [3], in experiment [4], in experiment [5], in [6] and in [7] was “inactive” each time.
For the compound `C[C@@]12C[C@@]3(O)O[C@@H](O1)[C@]1(COC(=O)c4ccccc4)[C@@H]3C[C@@]12O[C@@H]1O[C@H](CO)[C@@H](O)[C@H](O)[C@@H]1O`, the Potency entry in experiment [3], in [4], in experiment [5], in [6] and in experiment [7] was “inactive” in each case. Moreover, in experiment [8], the call was inactive.
In the case of `Cc1c2oc3c(C)ccc(C(=O)NC4C(=O)NC(C(C)C)C(=O)N5CCCC5C(=O)N(C)CC(=O)N(C)C(C(C)C)C(=O)OC4C)c3nc-2c(C(=O)NC2C(=O)NC(C(C)C)C(=O)N3CCCC3C(=O)N(C)CC(=O)N(C)C(C(C)C)C(=O)OC2C)c(N)c1=O` (stereo not given) (I: TVP[Sar][NMeV] / II: TVP[Sar][NMeV]; ester I:1-I:C, II:1-II:C; linker I:N-II:N via Actinocin(9to1); configuration not given here), the Potency result in experiment [3], in [4], in [5] and in experiment [6] was “inactive” in each case. The activity change, negative = inhibition in [9] is -91.5% [at 27.1 µM].
Consider `COc1ccc(C(C)=O)c(O)c1`, for which the Potency result in experiment [3], in experiment [4], in experiment [5], in experiment [6] and in experiment [7] was “inactive” each time. Further, the compound was called inactive in [8].
Consider `NC(=O)Nc1sc(-c2ccc(F)cc2)cc1C(N)=O`, for which the Potency in experiment [3] was 432 nM (active); in experiment [4], 273 nM (active); in experiment [5], 137 nM (active); in [6], 273 nM (active). Also, the activity change, negative = inhibition in experiment [9] is -30.6%.
For `O=c1cc(-c2ccc(O)c(O)c2)oc2cc(O)cc(O)c12`, the Potency in [10] was 15800 nM (active). The Potency entry in [11], in experiment [3], in [4], in experiment [5], in experiment [6] and in [7] was “inactive” throughout. Besides, the parasite growth remaining, % of DMSO control (lower = more inhibition) in experiment [12] was 89.2%. In [8], the compound was called inactive.
Take `CC1=CCC(=C(C)C)CC1`: the Potency result in experiment [3], in experiment [4], in experiment [5] and in experiment [6] was “inactive” throughout. Besides, the call in [8] was inactive.
Consider `CNC(=O)Nc1ccc(-c2nc(N3CC4CCC(C3)O4)c3cnn(C4CCC5(CC4)OCCO5)c3n2)cc1`, for which the Potency in [3] was 15.3 nM (active); in experiment [4], 4.9 nM (active); in [5] it was 15.3 nM (active); in [6], 27.3 nM (active). Moreover, in experiment [9], the activity change, negative = inhibition was -83.7%.
Take `CC(=O)OC/C=C/c1ccccc1`: the Potency result in experiment [3], in experiment [4], in experiment [5], in experiment [6] and in [7] was “inactive” each time. Further, the compound was classed as inactive in experiment [8].
